assay: inhibition of PAO1 biofilm formation – strain PAO1, LB-PBS medium, absorbance 600 nm, primary screen (AID 1176); further: test concentration not given here; conditions: P. aeruginosa PAO1 growth/biofilm, A600, 12 h; higher = more signal; call rule not given here

z-score, inactive:
Cc1ccc(S[C@]2(C(=O)O)CC(=O)N(Cc3cc(C(F)(F)F)cc(C(F)(F)F)c3)[C@@H]2c2ccc(CO)cc2)cc1 0.761
CC(C)Cc1ccc(CN2CC[C@@H](NC(=O)Nc3ccccc3)C2)cc1 0.294
C=CC1c2cc(O)c(OC)cc2CCN1Cc1cc2c(cc1Br)OCO2 (stereo unspecified) -0.0065
O=C1O[C@H](c2ccccc2)[C@H](c2ccccc2)N2[C@H]1[C@@H](C(=O)N1CCN(c3ncccn3)CC1)[C@]1(C(=O)Nc3ccc(C#CC4(O)CCCCCC4)cc31)[C@H]2c1ccc(OCCO)cc1 3.52
COC(=O)C(CC#Cc1ccc2c(c1)[C@]1(C(=O)N2)[C@H](c2ccccc2OCCO)N2[C@H](c3ccccc3)[C@H](c3ccccc3)OC(=O)[C@H]2[C@@H]1C(=O)NC[C@H](O)c1ccccc1)C(=O)OC 2.09
Cc1ccccc1C(O)C1C=CC2C(=O)N(C)C(=O)C2N1N(c1ccccc1)c1ccccc1 (stereo unspecified) 0.53
CCC[C@@H]1C[C@@]1(CCC)[C@@H](NC(=O)OCc1ccccc1)c1ccc(-c2ccccc2)cc1 0.191
CN(C)C(=O)C1N=C(c2ccc(OCCCO)cc2)N(c2ccccc2)O1 (stereo unspecified) -0.841
O=C1O[C@H](c2ccccc2)[C@H](c2ccccc2)N2[C@H]1[C@@H](C(=O)O)[C@]1(C(=O)Nc3ccc(C#CC4=CCCCC4)cc31)[C@H]2c1ccc(O)cc1 1.42
C=CCOC(=O)[C@H]1[C@@H]2C(=O)O[C@@H](c3ccccc3)[C@@H](c3ccccc3)N2[C@@H](c2ccc(OCCOC(=O)[C@H]3C[C@H]4C(=O)N[C@@H](CCCCNC(C)=O)C(=O)N4[C@H]3c3ccc(O)cc3)cc2)[C@]12C(=O)Nc1ccccc12 2.52
CN1C(=O)C2C=CC(C(O)c3cccc4ccccc34)N(N3CCCCC3)C2C1=O (stereo unspecified) -0.0625
C=CCOC(=O)[C@H]1[C@@H]2C(=O)O[C@@H](c3ccccc3)[C@@H](c3ccccc3)N2[C@@H](c2ccc(OCCOC(=O)[C@@H]3C[C@@H]4C(=O)N5CCC[C@H]5C(=O)N4[C@@H]3c3ccc(O)cc3)cc2)[C@]12C(=O)Nc1ccc(I)cc12 3.91
O=C1C2C=CC(C(O)c3ccccc3)N(Nc3ccccc3F)C2C(=O)N1c1ccccc1 (stereo unspecified) 0.629
CN(C)c1ccc(C(O)C2C=CC3C(=O)N(c4ccccc4)C(=O)C3N2Nc2ccc([N+](=O)[O-])cc2)cc1 (stereo unspecified) 0.617
[N-]=[N+]=NCc1ccccc1[C@H]1OC(c2ccc(OCCCO)cc2)=N[C@@]1(CCS(=O)(=O)c1ccccc1)C(=O)N1CCCCC1 0.659
C=CCOC(=O)[C@H]1[C@@H]2C(=O)O[C@@H](c3ccccc3)[C@@H](c3ccccc3)N2[C@@H](c2ccc(OCCOC(=O)[C@@H]3C[C@@H]4C(=O)N[C@@H](CCCCNC(C)=O)C(=O)N4[C@@H]3c3ccc(O)cc3)cc2)[C@]12C(=O)Nc1ccc(I)cc12 1.55
COc1cc2c(cc1OC)CN(C(=O)[C@@H]1[C@H]3C(=O)O[C@H](c4ccccc4)[C@H](c4ccccc4)N3[C@H](c3ccc(OCCO)cc3)[C@@]13C(=O)Nc1ccc(C#CC4(O)CCCCCC4)cc13)CC2 4.2
C=C(/C(=C/C[C@H](OC(C)=O)c1ccccc1OCCO)c1cc(C(=O)OC)ccc1OC)C(C)C -0.529
CCOC(=O)C[C@H]1[C@H](OC(=O)c2cc3ccccc3oc2=O)[C@@H](NC(=O)c2ccc(-c3ccccc3)cc2)c2cc(OCCCO)ccc2N1C(=O)c1ccc2ccccc2n1 -0.0218
CN(C)CCCCNC(=O)[C@@H]1C[C@@H]2C(=O)N[C@@H](Cc3ccccc3)C(=O)N2[C@@H]1c1cccc(OCCO)c1 0.215
COc1ccc([Si](C)(C)[C@@H]2[C@@H](CCO)O[C@]3(C(=O)N(Cc4ccc(N5CCCCC5=O)cc4)c4ccccc43)[C@H]2C)cc1 1.45
COCCOC(=O)N1C(=O)[C@@]2(c3cc(C#CC4=CCCCC4)ccc31)[C@H](c1ccccc1OCCO)N1[C@H](c3ccccc3)[C@H](c3ccccc3)OC(=O)[C@H]1[C@@H]2C(=O)Nc1nc2ccccc2s1 1.63
CCCCC(=C=CC[C@@H](O)c1ccccc1OCCO)C[C@@H](O)COCc1ccccc1 0.0478
Cc1ccc(S[C@]2(C(=O)NCC(F)(F)F)CC(=O)N(Cc3ccccc3)[C@@H]2c2ccc(CO)cc2I)cc1 0.848
O=C(NCC(F)(F)F)[C@@H]1c2ccccc2C(=O)N(Cc2cc(F)cc(C(F)(F)F)c2)[C@H]1c1ccc(CO)cc1 0.221
C=C(CCCC)/C(=C/C[C@@H](OC(=O)c1ccncc1)c1ccccc1OCCO)c1cnc2ccccc2c1 1.07
[N-]=[N+]=Nc1ccccc1C[C@]1(C(=O)N2CCOCC2)N=C(c2ccc(OCCCO)cc2)O[C@H]1c1ccccc1 -0.608
CCCNC(=O)[C@@H]1c2ccccc2C(=O)N(C(C)C)[C@H]1c1ccc(CO)cc1 0.127
O=C1O[C@H](c2ccccc2)[C@H](c2ccccc2)N2[C@H]1[C@@H](C(=O)Nc1nc3ccccc3s1)[C@]1(C(=O)Nc3ccc(C#CC4(O)CCCCCC4)cc31)[C@H]2c1ccccc1OCCO 3.52
O=C1OCC=C[C@H]2OC34C=CCN(Cn5nnc6ccccc65)C(=O)[C@H]3N(CCCO)C(=O)[C@@H]4[C@@H]12 (stereo partly specified) -0.0684
COC(=O)[C@@]1(Cc2ccccc2)[C@H]2c3cc(C(=O)N(C)C)n(Cc4c(CO)[nH]cc(C)c4=O)c3C[C@H]2CN1C(=O)c1ccccc1 0.507
COC(=O)[C@@]1(Cc2ccc(OC)cc2)[C@H]2c3cc(C(=O)N(C)C)n(Cc4ccc(Cl)c(C(F)(F)F)c4)c3C[C@H]2CN1C(=O)c1ccccc1 0.812
C=CCNC(=O)[C@H]1[C@@H]2C(=O)O[C@@H](c3ccccc3)[C@@H](c3ccccc3)N2[C@@H](c2ccc(O)cc2)[C@]12C(=O)N(C(=O)OCCOC)c1ccccc12 0.229
CCCCCCCCCCC(O)C1C=CC2C(=O)N(C)C(=O)C2N1NC(=O)OC(C)(C)C (stereo unspecified) 0.0337
NC(N)=NCCCn1cc(CNC(=O)[C@@H](N)Cc2ccccc2)nn1 -0.264
CCOC(=O)C1CCCCN1 (stereo unspecified) 0.0619

— PubChem BioAssay
